# ADAM17 inh = ADAM17 inhibition, QFRET primary screen. recombinant ADAM17, EDANS/DABCYL FRET peptide cleavage. inhibition, % at 6.95 µM. 0.83% of 370,000 active. AID 720648;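 active means inhibition above the mean of compounds lying between control limits plus 3 SD, set per campaign, cut at about 8.5% in these data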;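 further: 0% = DMSO-only wells as the low control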
# Target sequence (P78536 215-824 limits assumed): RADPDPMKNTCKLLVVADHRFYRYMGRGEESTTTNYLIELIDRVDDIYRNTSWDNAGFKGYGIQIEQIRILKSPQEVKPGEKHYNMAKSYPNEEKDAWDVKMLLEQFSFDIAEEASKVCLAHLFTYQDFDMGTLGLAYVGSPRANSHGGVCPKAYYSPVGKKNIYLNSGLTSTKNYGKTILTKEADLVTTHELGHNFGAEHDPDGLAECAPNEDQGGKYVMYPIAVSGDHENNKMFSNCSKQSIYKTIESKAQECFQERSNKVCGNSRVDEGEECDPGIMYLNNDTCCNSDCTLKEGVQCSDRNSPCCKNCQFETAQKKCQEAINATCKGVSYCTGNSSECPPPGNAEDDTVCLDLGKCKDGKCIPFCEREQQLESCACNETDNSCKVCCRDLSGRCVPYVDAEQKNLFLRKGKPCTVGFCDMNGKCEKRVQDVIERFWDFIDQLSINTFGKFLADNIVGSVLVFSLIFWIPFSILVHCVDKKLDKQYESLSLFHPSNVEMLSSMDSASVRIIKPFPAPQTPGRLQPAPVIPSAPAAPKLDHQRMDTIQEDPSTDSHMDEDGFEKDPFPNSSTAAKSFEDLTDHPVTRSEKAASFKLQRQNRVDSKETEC
# FGF22 binding = FGF22 (human) thermal shift binding; Q9HCT0; recombinant FGF22 thermal shift, SYPRO orange fluorescence; percent of sucrose octasulfate shift, DMSO zero; activity (Tm shift, normalised), % at 9.99 µM; 1.5% of 340,000 active; AID 651658;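 active means mean Tm shift, scaled 0 neutral to 100 positive control, at about 1.3% or above, every replicate too, limit read from the data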
# rRNA inh HTS = selective bacterial rRNA inhibition in E. coli. 1.6% of 350,000 active. GFP signal change (wild-type ribosome), % (concentration not given with the values). AID 720706. E. coli WT GFP vs humanized-ribosome RFP mutants, fluorescence, 24 h; hits give low values; DMSO median 0, no signal -100;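 active means significant combined selectivity score with lowered wild-type GFP, culture density cut under 30%, mutant RFP and density less affected; inactive means any of these conditions unmet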
# ADAM10 inh = ADAM10 inhibition, QFRET primary screen | O14672 | recombinant ADAM10, EDANS/DABCYL FRET peptide cleavage, 3 h | inhibition, % at 7 µM | 0.62% of 370,000 active | AID 720582;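 active means inhibition above a per-campaign cutoff equal to the mean of compounds falling between control-based bounds plus 3 SD, cut at about 20% in these data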;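 further: 0% = DMSO wells while the 100% control is not disclosed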
# KLK7 zymogen act = activators of human kallikrein-7 zymogen; purified proKLK7, EDANS-DABCYL substrate fluorescence; 100% is mature enzyme control, 0% vehicle; activation, % at 7 µM; 0.9% of 370,000 active; AID 652039;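 active means activation above the mean of all tested compounds plus 3 SD, computed per campaign excluding outliers beyond control limits, cut at about 13% in these data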
# An asterisk follows results filed as active; i = inactive; . = no result given. Shown are actives, neighbours in structure and some others; about 3.8% of the full set was active somewhere.
SMILES,ADAM17 inh,FGF22 binding,rRNA inh HTS,ADAM10 inh,KLK7 zymogen act
CN(C)c1nc2c(c(=O)[nH]c(=O)n2C)n1CCCc1ccccc1,-1.8,0.0,3.6,1.2,-0.5
COc1cc(/C=N/NC(=O)c2ccc(O)cc2)ccc1Oc1ccc([N+](=O)[O-])cn1,-0.5,44.0*,-7.5,0.2,-0.5
O=C(C[C@@H]1CC[C@H]2[C@@H](COC[C@@H](O)CN2Cc2cc(F)cc(F)c2)O1)NCc1cccc(F)c1,.,-0.3,-1.5,.,.
O=C(C[C@@H]1C=C[C@H](NC(=O)Cc2ccccn2)[C@H](CO)O1)NCCc1ccccc1,.,.,-0.5,.,.
CCCNC(=O)C[C@H]1C[C@H]2c3cc(NC(=O)Nc4ccccc4)ccc3O[C@H]2[C@@H](CO)O1,.,-0.1,-0.7,.,.
Cc1nn2cc(-c3ccc(Cl)cc3)nc2s1,-0.2,.,.,5.0,0.6
CC(=O)Nc1ccc2c(c1)C(=O)N(C)C[C@H](C)[C@@H](CN(C)C(=O)NC(C)C)O2,.,.,0.4,.,.
CO[C@@H]1CN(C)C(=O)c2ccc(NC(=O)c3ccccc3)cc2OC[C@@H](C)N(C(=O)C2CC2)C[C@@H]1C,.,.,0.4,.,.
Cc1cc(C)n2nc(C(=O)OCC(=O)c3ccccc3)nc2n1,-5.5,0.1,15.6,-16.4,0.7
Nc1c(Br)cc(Br)c2c1C(=O)c1c(cccc1S(=O)(=O)O)C2=O,-1.1,43.5*,-13.3,2.1,0.7
O=C(Nc1cc(Sc2ccccn2)cc([N+](=O)[O-])c1)c1cccc(F)c1,11.3*,.,.,15.9,0.4
COc1cc(C(=S)N2CCOCC2)ccc1OC(=O)c1ccccc1,-2.5,-0.2,3.8,0.3,-0.2
CS(=O)(=O)N1CCc2cc(NC(=O)c3ccc(Cl)cc3Cl)ccc21,2.3,0.1,-23.7*,1.3,-0.5
Cc1nc(Nc2ccc(S(N)(=O)=O)cc2)sc1C(=O)Nc1ccccc1,-0.8,0.1,-35.1*,-2.7,-0.5
C[C@H]1CN([C@@H](C)CO)C(=O)c2cccc(NC(=O)c3ccncc3)c2O[C@@H]1CN(C)Cc1ccc(C(F)(F)F)cc1,.,16.6*,-15.1,.,.
Cc1noc(C)c1NC(=O)Nc1ccc2c(c1)C(=O)N([C@@H](C)CO)C[C@@H](C)[C@H](CN(C)S(=O)(=O)c1cn(C)cn1)OCCCC[C@@H](C)O2,.,-0.1,2.9,.,.
CCCn1c(-c2cccs2)nc2c1c(=O)[nH]c(=O)n2Cc1ccccc1,-28.6,0.5,23.9,-77.5,-0.6
O=C(O)c1c2cc(Br)ccc2nc2[nH]c(=O)[nH]c(=O)c12,-16.0,43.1*,-1.1,-48.7,-4.9
CCCNC(=O)Nc1ccc2c(c1)C(=O)N(C)[C@H]1CC[C@H](CC(=O)OC)O[C@@H]1CO2,.,.,1.4,.,.
Cc1cc(C)c2cccc(N)c2n1,-2.3,-0.1,-22.8*,-7.6,-0.7
CCOC(=O)c1sc(/S(C)=N\S(=O)(=O)c2cccc(Cl)c2)c2c1CCC=C2 (stereo unspecified),-4.9,0.0,-19.1*,8.7,0.8
Cc1ccc(-c2cc(C(=O)Nc3c(C)n(C)n(-c4ccccc4)c3=O)c3ccccc3n2)cc1,-0.8,43.1*,12.1,-11.1,-0.2
C[C@H](CO)N1C[C@H](C)[C@@H](CN(C)CC2CC2)Oc2ccc(NC(=O)Cc3ccccc3)cc2C1=O,.,.,3.5,.,.
CC(=O)Nc1ccc2c(c1)CC(=O)N(C)C[C@H](C)[C@H](CN(C)C)O2,.,.,3.3,.,.
O=C1N/C(=N\S(=O)(=O)c2ccccc2)S/C1=C\c1cc([N+](=O)[O-])ccc1O,1.1,0.1,-3.8,15.7,0.1
SMILES,ADAM17 inh,FGF22 binding,rRNA inh HTS,ADAM10 inh,KLK7 zymogen act
COc1cc(/C=N/N(C)C)ccc1OC(=O)c1ccco1,-0.1,0.1,7.0,2.5,0.4
OC(CN1CCCCC1)c1ccc(Br)cc1 (stereo unspecified),-4.5,43.7*,-0.1,-2.4,-0.2
Cc1ccc(/C=C/S(=O)(=O)NCC(=O)O)cc1,0.4,43.3*,23.0,2.8,0.0
COc1ccc2c3c(n(C)c2c1)[C@@H](CO)N(C(=O)CN1CCOCC1)CC31CCN(C(=O)CC2CC2)CC1,.,.,0.1,.,.
NC(=O)N/N=C(/CCCCCC/C(=N\NC(N)=O)c1ccccc1)c1ccccc1,5.4,0.1,-26.2*,7.8,0.7
C=CCn1c(CCn2c3ccccc3c3ccccc32)n[nH]c1=S,-3.6,0.2,-27.1*,-1.5,-0.7
CCC(=O)c1ccc(OCc2ccc(C(=O)OC)cc2)cc1,0.2,43.8*,12.4,3.4,-0.3
COc1ccc(S(=O)(=O)N[C@@H]2CC[C@@H](CC(=O)N3CCN(c4ccccc4)CC3)O[C@H]2CO)cc1,.,-0.2,.,.,.
Cc1ccc(OCC(=O)N2CCN(c3nnc(-c4ccc(C)cc4)c4ccccc34)CC2)cc1,-3.4,.,.,-5.7,-0.3
CC1(C)Cc2c(sc(NC(=O)COc3cccc4ccccc34)c2C#N)C(C)(C)N1,3.6,-0.2,.,11.4,-0.5
COc1cccc(OCCNS(=O)(=O)c2ccccc2[N+](=O)[O-])c1,-1.1,0.0,-21.6*,-6.3,0.4
CCOC(=O)N1CCC(N2C(=O)c3ccccc3C2Nc2ccc3c(c2)OCCO3)CC1 (stereo unspecified),0.5,-0.2,-3.2,-13.3,0.8
O=C(CCN1C(=O)c2ccccc2C1=O)N1CCN(c2ccccc2)CC1,0.8,.,.,1.7,0.3
CCNS(=O)(=O)c1c(C)cc(C)c(N(C)S(=O)(=O)c2ccccc2)c1C,-2.4,43.0*,.,-6.3,-0.6
CCN(c1ccccc1)S(=O)(=O)c1ccc(OC)c(NC(=O)c2ccco2)c1,0.2,43.1*,-19.2*,4.1,0.1
C(=N\Nc1nc2ccccc2[nH]1)/c1cccc2nccnc12,0.4,0.0,-31.4*,2.3,0.0
Cc1nc(NCC2CCCO2)c2nnn(Cc3ccccc3)c2n1 (stereo unspecified),-1.2,0.2,-17.5*,-9.4,-0.3
CN(C)CCCNc1oc(-c2ccccc2)nc1C#N,-179.8,.,.,i,12.6
O=C(OCc1ccccc1)/C(=C/c1cccc(Br)c1)NC(=O)c1ccco1,3.8,0.0,-29.2*,3.5,-0.3
C=CCNC(=S)Nc1sc2c(c1C(N)=O)CCCC2,-9.0,-0.1,-30.6*,-32.6,0.6
COc1ccc(NC(=O)C(C)N2c3cccc4cccc(c34)S2(=O)=O)cc1 (stereo unspecified),-18.3,.,.,-59.2,0.8

# Source: PubChem
